Results filed as inconclusive are left out. Calls of active or inactive are those of the source. Calls come from the whole dose curve; as a rule, active = well fitted cell-killing curve with a large enough effect; inconclusive = small, poorly fitted or top-dose-only effect, or effect the other way; inactive = no such curve, though single readings can be large or run the other way.

We go through 40 compounds from PubChem BioAssay (NCATS).
Potency is the fitted concentration of half-maximal effect.

The nature of this assay: Quantitative High-Throughput drug screen in 47 multiple myeloma cell lines against the NCATS MIPE library collection: OCIMY7_PLB cell viability assay (AID 1918987). Note: nearly all actives have a fitted effect of over 65% in size. Particulars: OCI-MY7 myeloma viability, CellTiter-Glo ATP, 48 h; series mostly up to 45.8 µM. The source says: PI: Beverly A. Mock Ph.D.
Laboratory of Cancer Biology and Genetics,
Center for Cancer Research, National Cancer Institute,
National Institute of Health, Bethesda, Maryland
Drug resistance and disease progression are common in multiple myeloma (MM) patients, underscoring the need for new therapeutic combinations. […] We hypothesized that effective combinations would reduce MYC expression and enhance p16 activity. […] These preclinical data identify potentially useful drug combinations for evaluation in drug-resistant MM and reveal potential mechanisms of combined drug sensitivity.
Described herein is the primary MIPE qHTS used to cherrypick compounds. Validated compounds were then further tested for potential synergistic activiy.
[1] Peat TJ, Gaikwad SM, Dubois W, Gyabaah-Kessie N, Zhang S, Gorjifard S, Phyo Z, Andres M, Hughitt VK, Simpson RM, Miller MA, Girvin AT, Taylor A, Williams D, D'Antonio N, Zhang Y, Rajagopalan A, Flietner E, Wilson K, Zhang X, Shinn P, Klumpp-Thomas C, McKnight C, Itkin Z, Chen L, Kazandijian D, Zhang J, Michalowski AM, Simmons JK, Keats J, Thomas CJ, Mock BA. Drug combinations identified by high-throughput screening promote cell cycle transition and upregulate Smad pathways in myeloma. Cancer Lett. 2023 Aug 1;568:216284. doi: 10.1016/j.canlet.2023.216284. Epub 2023 Jun 24. PMID: 37356470; PMCID: PMC10408729.
SEQUENCE No. (e.g., 1, 2, 3, etc.); […] (e.g., Cells, Incubation, Reagent, etc.); VALUE and DESCRIPTION.
1; Cells; 5 uL; white, solid bottom 1536-well Greiner assay plate.
2; Compounds; 23 nL; Kalypsis pin tool (Wako USA) equipped with a 1536-well pin head to transfer to the assay plates.
3; Incubation; 48 hours; 37C incubation.
4; Reagent;5uL; CellTiter Glo (Promega).
5; Detector; 425V; Luminescence; Viewlux PerkinElmer.
NOTES (numbers refer to Sequence numbers above)
1. The cell-based screening methods employed in this study were like those previously published. Briefly, the corresponding myeloma cell lines were screened in 1,536-well plates with 500 cells, 5-uL per well for inhibition of cell viability (assessed by measuring ATP levels with CellTiterGlo).
2. NCATS MIPE 4.0 library of approved and investigational drugs were added using the Kalypsis pin tool. Wells treated with DMSO only for 100% viability and media only for 0% viability were used as controls.
3. The assay plates were covered and incubated for 48 hours in a 37C, 5% CO2 incubator with controlled humidity.
4. After 48 hours, CellTilter-GloTM luminescent substrate mix (Promega) reagent was added to the assay plate and plates we incubated for 5 min at room temperature.
5. Signal was measured as median relative luminescence units on a ViewLux (PerkinElmer) multiplate reader.
[1] Heske CM, Davis MI, Baumgart JT, Wilson K, Gormally MV, Chen L, Zhang X, Ceribelli M, Duveau DY, Guha R, Ferrer M, Arnaldez FI, Ji J, Tran HL, Zhang Y, Mendoza A, Helman LJ, Thomas CJ. Matrix Screen Identifies Synergistic Combination of PARP Inhibitors and Nicotinamide Phosphoribosyltransferase (NAMPT) Inhibitors in Ewing Sarcoma. Clin Cancer Res. 2017 Dec 1;23(23):7301-7311. doi: 10.1158/1078-0432.CCR-17-1121. Epub 2017 Sep 12. PMID: 28899971; PMCID: PMC6636827.
In general terms: In ATP-based viability assays light output follows the ATP content of the culture.
For the compound `COc1nc(C)nc(Cl)c1NC1=NCCN1`, the Potency is 18.7 µM (active).
For `Clc1ccccc1C(c1ccccc1)(c1ccccc1)n1ccnc1` the value was 18.7 µM (active); for `COc1ccc2[nH]cc(CCNC(C)=O)c2c1`, “inactive”; for `CN(C)C(=O)C(CCN1CCC(O)(c2ccc(Cl)cc2)CC1)(c1ccccc1)c1ccccc1`, 20.9 µM (active).
In the case of `CC1COc2c(N3CCN(C)CC3)c(F)cc3c(=O)c(C(=O)O)cn1c23` (stereo not given) it was “inactive”; in that of `Cc1cc(C(C)(C)C)cc(C)c1CC1=NCCN1`, “inactive”; in that of `CCN1CCCC1CNC(=O)c1cc(S(=O)(=O)CC)c(N)cc1OC` (stereo not given), “inactive”.
In the case of `Clc1ccc(C(c2ccccc2Cl)C(Cl)Cl)cc1` (stereo not given) it was 18.7 µM (active).
Take `CCC1(c2ccccc2)C(=O)NCNC1=O`: the Potency was 3.32 µM (active).
For `Cn1cnc2c1c(=O)[nH]c(=O)n2C` the value was 5.9 µM (active); for `CC(C)Cc1ccc(C(C)C(=O)O)cc1` (stereo not given), “inactive”; for `NC(=O)NO`, 0.132 µM (active).
Consider `CC12CC3CC(C)(C1)CC(N)(C3)C2`, for which the Potency is 23.5 µM (active).
For `CN(C)C(=N)N=C(N)N` the value was “inactive”.
In the case of `CN(C)CCCN1c2ccccc2CCc2ccc(Cl)cc21` it was 0.187 µM (active); in that of `COc1cc2nc(N3CCN(C(=O)C4COc5ccccc5O4)CC3)nc(N)c2cc1OC` (stereo not given), 18.7 µM (active).
In the case of `CN1CCN(CCCN2c3ccccc3Sc3ccc(Cl)cc32)CC1` it was 26.4 µM (active).
Regarding `CN(C)CCOC(c1ccccc1)c1ccccc1`, the Potency was 18.7 µM (active).
For `N[C@@H](Cc1c[nH]c2ccc(O)cc12)C(=O)O` the value was “inactive”; for `Nc1c2c(nc3ccccc13)CCCC2`, “inactive”.
`CCC1(C)CC(=O)NC1=O` (stereo not given): the Potency result was “inactive”.
Take `CC(C)C(=O)Nc1ccc([N+](=O)[O-])c(C(F)(F)F)c1`: the Potency was 2.96 µM (active).
Consider `COc1cc2nc(N3CCN(C(=O)c4ccco4)CC3)nc(N)c2cc1OC`, for which the Potency is 10.5 µM (active).
Consider `Fc1ccc([C@@H]2CCNC[C@H]2COc2ccc3c(c2)OCO3)cc1`, for which the Potency entry was “inactive”.
In the case of `Nc1ccn([C@H]2CC[C@@H](CO)O2)c(=O)n1` it was 13.2 µM (active).
Take `CC(CCc1ccc(O)cc1)NCCc1ccc(O)c(O)c1` (stereo not given): the Potency was 16.6 µM (active).
In the case of `CN1CCN(C2=Nc3cc(Cl)ccc3Nc3ccccc32)CC1` it was “inactive”; in that of `O=c1[nH]cc(F)c(=O)[nH]1`, 7.43 µM (active); in that of `Cc1ccc(-c2cc(C(F)(F)F)nn2-c2ccc(S(N)(=O)=O)cc2)cc1`, 20.9 µM (active).
For the compound `Cn1ccc2cc3c(cc21)CCN3C(=O)Nc1cccnc1`, the Potency was 20.9 µM (active).
In the case of `CN1C2CCC1CC(OC(=O)C(CO)c1ccccc1)C2` (stereo not given), the Potency result is “inactive”.
Consider `CC(C(=O)O)c1cccc(C(=O)c2ccccc2)c1` (stereo not given), for which the Potency entry is “inactive”.
For `CN(C)CCC=C1c2ccccc2C=Cc2ccccc21` the value was 14.8 µM (active); for `CN1CCN2c3ccccc3Cc3ccccc3C2C1` (stereo not given), 18.7 µM (active); for `CCCCc1oc2ccccc2c1C(=O)c1cc(I)c(OCCN(CC)CC)c(I)c1`, 18.7 µM (active).
For `Nc1nc2c(ncn2COC(CO)CO)c(=O)[nH]1` the value was 2.64 µM (active); for `Nc1nnc(-c2cccc(Cl)c2Cl)c(N)n1`, 33.2 µM (active).
Consider `NC12CC3CC(CC(C3)C1)C2`, for which the Potency result was “inactive”.
For `CN1CCC(=C2c3ccccc3C=Cc3ccccc32)CC1` the value was 5.9 µM (active); for `CS(=O)(=O)CCNCc1ccc(-c2ccc3ncnc(Nc4ccc(OCc5cccc(F)c5)c(Cl)c4)c3c2)o1`, 0.0833 µM (active).
